Common to all, as to assay: yeast three-hybrid, YBZ-1, SC-Leu-His + 0.5 mM 3-AT, 4 days
Settings in all cases: tags: N-Gal4 AD-HA kept; label: inside an RPR1-promoter hybrid RNA with tandem MS2 sites; ssRNA

One assay addresses PUM1 PUF domain R2-SIP (Homo sapiens, UniProt Q14671 828-1176, N899S;Y900I;Q903P). The method, boiled down:
(§1)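 A centromeric plasmid in strain YBZ-1 co-expressed Pumilio-1 PUF domain libraries, randomized at the three base-contacting residues of each repeat, with matching RNA elements; the strain carries a LexA–MS2 coat fusion and a HIS3 reporter. After four days on SC-Leu (input) or SC-Leu-His + 0.5 mM 3-AT (selection), the repeat regions were PCR-amplified and Illumina-sequenced. The interaction score is the log change in variant frequency from input to selection, using log2 and a pseudocount of 1 where absent.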

A further assay has as its target PUM1 PUF domain R3-TRT (Homo sapiens, UniProt Q14671 828-1176, C935T;Q939T). The method, boiled down:
as §1

A further assay deals with PUM1 PUF domain R5-LYR (Homo sapiens, UniProt Q14671 828-1176, C1007L;R1008Y;Q1011R). The gist of the method: as §1
In the next assay the target is PUM1 PUF domain R5-DFS (Homo sapiens, UniProt Q14671 828-1176, C1007D;R1008F;Q1011S). The method, boiled down:
as §1

A further assay has as its target T1, PUM1 PUF domain R6-WHR (Homo sapiens, UniProt Q14671 828-1176, N1043W;Y1044H;Q1047R).
T1 sequence: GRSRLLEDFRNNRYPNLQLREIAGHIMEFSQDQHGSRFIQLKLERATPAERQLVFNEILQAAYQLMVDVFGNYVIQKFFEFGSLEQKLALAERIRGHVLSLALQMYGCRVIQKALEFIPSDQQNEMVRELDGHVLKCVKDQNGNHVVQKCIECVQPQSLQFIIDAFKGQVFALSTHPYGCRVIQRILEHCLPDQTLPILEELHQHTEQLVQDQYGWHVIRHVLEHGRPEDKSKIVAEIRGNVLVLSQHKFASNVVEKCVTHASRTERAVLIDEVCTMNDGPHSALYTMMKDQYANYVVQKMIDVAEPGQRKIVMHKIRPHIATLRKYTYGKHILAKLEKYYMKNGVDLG
The gist of the method:
as §1

The target in the next assay is PUM1 PUF domain R5-SVV (Homo sapiens, UniProt Q14671 828-1176, C1007S;R1008V;Q1011V). The method, boiled down:
as §1

In the next assay the target is PUM1 PUF domain R3-CRI (Homo sapiens, UniProt Q14671 828-1176, Q939I). The method, boiled down: as §1
In another assay the target is PUM1 PUF domain R1-RKL (Homo sapiens, UniProt Q14671 828-1176, S863R;R864K;Q867L). The method, boiled down:
as §1

The next assay addresses PUM1 PUF domain R1-KWS (Homo sapiens, UniProt Q14671 828-1176, S863K;R864W;Q867S). The gist of the method:
as §1

A further assay deals with PUM1 PUF domain R3-YRW (Homo sapiens, UniProt Q14671 828-1176, C935Y;Q939W). The gist of the method: as §1

As to “GGCUAGAACUAGUGGAUCCCCCGGCGCCCGGCGGCUCGAGCCCGGGUAAGUGUAAAGAGUCUGCAUGCCGCCGGGCGCCAUGCCUGCAGGUCGACUCUAGAAAACAUG”, the binding signal with PUM1 PUF domain R2-SIP is 3.71 log2 enrichment (interaction score).

Regarding “GGCUAGAACUAGUGGAUCCCCCGGCGCCCGGCGGCUCGAGCCCGGGUAAGUGUAAUUAGUCUGCAUGCCGCCGGGCGCCAUGCCUGCAGGUCGACUCUAGAAAACAUG”, the binding signal with PUM1 PUF domain R3-TRT was 1.8 log2 enrichment (interaction score).

“GGCUAGAACUAGUGGAUCCCCCGGCGCCCGGCGGCUCGAGCCCGGGUAAGUGUUAAUAGUCUGCAUGCCGCCGGGCGCCAUGCCUGCAGGUCGACUCUAGAAAACAUG”: the values for the binding signal with PUM1 PUF domain R5-LYR and with PUM1 PUF domain R5-DFS were 3.43 log2 enrichment (interaction score) and 5.63 log2 enrichment (interaction score), respectively.

As to “GGCUAGAACUAGUGGAUCCCCCGGCGCCCGGCGGCUCGAGCCCGGGUAAGUGUCAAUAGUCUGCAUGCCGCCGGGCGCCAUGCCUGCAGGUCGACUCUAGAAAACAUG”, the binding signal with PUM1 PUF domain R5-LYR is 3.17 log2 enrichment (interaction score).

With “GGCUAGAACUAGUGGAUCCCCCGGCGCCCGGCGGCUCGAGCCCGGGUAAGUGUAAAUAGUCUGCAUGCCGCCGGGCGCCAUGCCUGCAGGUCGACUCUAGAAAACAUG”, the binding signal with PUM1 PUF domain R6-WHR is 3.96 log2 enrichment (interaction score); with PUM1 PUF domain R5-LYR, 4.43 log2 enrichment (interaction score); in the assay with PUM1 PUF domain R5-SVV, 0.43 log2 enrichment (interaction score); with PUM1 PUF domain R3-CRI, 3.93 log2 enrichment (interaction score); with PUM1 PUF domain R3-TRT, 4.01 log2 enrichment (interaction score).

For the sequence “GGCUAGAACUAGUGGAUCCCCCGGCGCCCGGCGGCUCGAGCCCGGGUAAGUGUAAAUUGUCUGCAUGCCGCCGGGCGCCAUGCCUGCAGGUCGACUCUAGAAAACAUG”, the binding signal with PUM1 PUF domain R1-RKL is 2.52 log2 enrichment (interaction score); in the assay with PUM1 PUF domain R1-KWS, 3.62 log2 enrichment (interaction score).

“GGCUAGAACUAGUGGAUCCCCCGGCGCCCGGCGGCUCGAGCCCGGGUAAGUGUAAGUAGUCUGCAUGCCGCCGGGCGCCAUGCCUGCAGGUCGACUCUAGAAAACAUG”: the binding signal with PUM1 PUF domain R3-YRW is 4.4 log2 enrichment (interaction score).

As for “GGCUAGAACUAGUGGAUCCCCCGGCGCCCGGCGGCUCGAGCCCGGGUAAGUGUGAAUAGUCUGCAUGCCGCCGGGCGCCAUGCCUGCAGGUCGACUCUAGAAAACAUG”, the binding signal is 0.51 log2 enrichment (interaction score) with PUM1 PUF domain R5-LYR and 3.44 log2 enrichment (interaction score) in the assay with PUM1 PUF domain R5-SVV.

For “GGCUAGAACUAGUGGAUCCCCCGGCGCCCGGCGGCUCGAGCCCGGGUAAGUGUAAAUCGUCUGCAUGCCGCCGGGCGCCAUGCCUGCAGGUCGACUCUAGAAAACAUG”, in the assay with PUM1 PUF domain R1-KWS, the binding signal is 3.87 log2 enrichment (interaction score).

The values above are taken from article PMC8384837, “Expanding the binding specificity for RNA recognition by a PUF domain”.
